This passage reports Potency results from PubChem BioAssay (NCATS).

Common to all, as to experiment: qHTS profiling for inhibitors of Plasmodium falciparum proliferation (AID 504749); note: nearly all actives have a fitted effect of over 60% in size
Common to all, as to conditions: P. falciparum in erythrocytes, SYBR Green DNA, 72 h; series mostly up to 28.7 µM
(Quantitative high-throughput screening tests each substance at several concentrations.)

Test [1] deals with AS120. In short, it runs like this:
(§1)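 Fluorescence of SYBR Green-bound parasite DNA, read at 485/535 nm, served as the growth measure. Infected erythrocytes were cultured with compound 72 h; artemisinin (0.29 uM) and DMSO wells defined the normalization range.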

Test [2] deals with ATS189. In short, it runs like this: as §1
Test [3] has as its system ATS95. In short, it runs like this: as §1
The test system of test [4] is C2A. An outline of the steps:
as §1

Test [5] concerns CP185. An outline of the steps:
as §1

Test [6] concerns CP191. An outline of the steps:
as §1

Test [7] relates to CP192. In short, it runs like this:
as §1

The test system of test [8] is CP194. In short, it runs like this:
as §1

Test [9] relates to CP201. An outline of the steps:
as §1

In test [10] the test system is CP203. An outline of the steps: as §1
In test [11] the test system is CP211. An outline of the steps: as §1
For test [12], the system named is CP215. An outline of the steps: as §1
For test [13], the system named is CP217. An outline of the steps:
as §1

The subject of test [14] is CP237. An outline of the steps: as §1
Test [15] concerns CP238. In short, it runs like this: as §1
Test [16] deals with CP247. An outline of the steps: as §1
The subject of test [17] is CP252. In short, it runs like this: as §1
The subject of test [18] is CP256. An outline of the steps:
as §1

The test system of test [19] is CP260. An outline of the steps:
as §1

Test [20] deals with CP250. In short, it runs like this:
as §1

The structures appear in SMILES notation. Records with an inconclusive call do not appear. Active and inactive are the calls of the source. Calls come from the whole dose curve; as a rule, active = well fitted inhibition curve with a large enough effect; inconclusive = small, poorly fitted or top-dose-only effect; inactive = flat fitted curve, though single readings scatter.
Potency is the fitted concentration of half-maximal effect.

Turning to `O=C(O)CCCc1ccc(N(CCCl)CCCl)cc1`, the Potency entry in test [1], in test [2], in test [3], in test [4], in test [5] and in [6] was “inactive” each time. The Potency result in [7], in test [8], in [9], in [10], in [11] and in test [12] was “inactive” in each case. Further, the Potency entry in test [13], in [14], in [15], in test [16], in test [17] and in test [18] was “inactive” each time. Also, the Potency entry in [19] is “inactive”.

For the molecule `NNc1ccccc1`, the Potency result in [1], in test [2], in [3], in test [4], in test [5] and in test [6] was “inactive” each time. For the same molecule, the Potency result in [7], in test [8], in test [9], in [10], in test [11] and in [12] was “inactive” in each case. Moreover, the Potency entry in test [13], in test [14], in test [15], in [16], in test [20] and in test [17] was “inactive” each time. Besides, the Potency entry in test [18] and in test [19] was “inactive” in each case.

Regarding `CCOP(=S)(OCC)Oc1ccc2c(C)c(Cl)c(=O)oc2c1`, the Potency result in [4], in [7] and in test [16] was “inactive” in each case.

As to `CCC(C)(C)c1ccc(O)cc1`, the Potency result in test [1], in test [2], in [4], in test [5], in [6] and in test [7] was “inactive” throughout. For the same molecule, the Potency result in [8], in test [9], in test [10], in test [11], in test [12] and in test [13] was “inactive” each time. For the same molecule, the Potency entry in [14], in test [15], in test [16], in test [20], in test [17] and in [18] was “inactive” each time. Besides, the Potency entry in test [19] is “inactive”.

For `CCC1(CC)C(=O)C=CNC1=O`, the Potency entry in test [1], in test [2], in test [3], in test [4], in test [5] and in test [6] was “inactive” in each case. The Potency entry in test [7], in test [8], in [9], in [10], in [11] and in [12] was “inactive” each time. Besides, the Potency entry in test [13], in test [14], in [15], in test [20], in test [17] and in test [18] was “inactive” throughout. Besides, the Potency result in test [19] is “inactive”.

As to `Cc1nnc2n1-c1ccc(Cl)cc1C(c1ccccc1)=NC2`, the Potency result in test [1], in test [4], in [5], in [6], in test [7] and in [8] was “inactive” each time. The Potency entry in test [9], in [10], in [11], in test [12], in test [13] and in test [14] was “inactive” in each case. Moreover, the Potency entry in test [15], in [16], in [20], in test [17] and in test [19] was “inactive” throughout.

On to `O=C1c2ccccc2C(=O)c2ccccc21`, for which the Potency result in [1], in test [3], in [4], in [5], in test [7] and in [8] was “inactive” each time. Also, the Potency result in test [9], in test [10], in [11], in test [12], in test [13] and in [14] was “inactive” in each case. Further, the Potency entry in test [15], in test [16], in test [20], in test [17] and in test [18] was “inactive” in each case.

In the case of `COC(=O)C(c1ccccc1)C1CCCCN1` (stereo not given), the Potency entry in test [1], in [2], in test [3], in test [4], in test [5] and in test [6] was “inactive” in each case. Also, the Potency result in [7], in test [9], in test [10], in test [11], in [12] and in test [13] was “inactive” throughout. Moreover, the Potency result in [15], in test [16], in test [20], in test [17], in test [18] and in test [19] was “inactive” throughout. Besides, the Potency in [14] was 12.6 µM (active).

Consider `CC(C)(C)NCC(O)c1ccccc1Cl` (stereo not given), for which the Potency entry in test [4], in test [6], in test [7], in test [9], in test [11] and in [20] was “inactive” in each case. Further, the Potency result in test [18] was “inactive”. Also, the Potency in test [14] was 8.91 µM (active).

Consider `Clc1ccc(C(c2ccc(Cl)cc2)C(Cl)(Cl)Cl)cc1`, for which the Potency entry in test [1], in [3], in test [4], in test [5], in test [7] and in [9] was “inactive” in each case. Further, the Potency entry in [11], in [13], in [15], in test [16], in test [20] and in [17] was “inactive” in each case. For the same molecule, the Potency entry in [18] and in [19] was “inactive” throughout.
